The source of these data is PubChem BioAssay (NCATS).

Structures are written as SMILES. Inconclusive results are not listed. Calls of active or inactive are those of the source. Unless noted, calls follow the shape of the dose curve; as a rule, active = well fitted curve in either direction with a large enough effect (not every such curve was filed as active); inconclusive = small, poorly fitted or top-dose-only effect, or another doubt; inactive = flat fitted curve, though single readings scatter.

Test [1] has as its target Lysosomal acid glucosylceramidase (Homo sapiens) (UniProt P04062). The experiment in a line: Glucocerebrosidase-p2 (AID 348; in the data active = potency below about 10 µM; also: potency is read from the fitted curve at half-maximal effect). The conditions noted are these: purified GBA, blue fluorogenic substrate, 40 min. An outline of the steps:
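Compounds titrated from 0.6 nM upwards against 0.2 nM enzyme in pH 5.9 citric acid/KH2PO4, taurocholate, tween-20; blue fluorogenic substrate 80 uM, 40 min room temperature, stopped and read Ex 365/Em 440 for AC50.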

Test [2] is described as follows: AP1 Signaling Pathway (AID 357).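 Also: ME-180 reporter cells stimulated with EGF at its EC50 level; % is scaled to controls: 0 for no effect and ±100 for the full control effect.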 As to conditions: ME-180 AP-1-bla reporter, EGF-induced, beta-lactamase ratio, 5 h; at 7.69 µM (top of the series) unless noted. An outline of the steps:
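AP-1-bla ME-180 cells, Opti-MEM + 0.5% dialyzed FBS, plated overnight 37 °C. Cpd titration + EC50 EGF, 5 h 37 °C. CCF4 2.5 h RT; ex 405, em 460/530 ratio → %activity, AC50.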

Test [3] concerns the target Cytochrome P450 1A2 (Homo sapiens) (UniProt P05177). The test is described as follows: p450-cyp1a2 (AID 410; calls by dose curve; also: potency is read from the fitted curve at half-maximal effect). The conditions noted are these: recombinant CYP1A2, luciferin-ME demethylation, luminescence; series mostly up to 57 µM. The essentials: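 Human CYP1A2 (20nM) demethylated Luciferin-ME at its Km (100uM) in 100mM KPO4. After 10 min compound preincubation, NADPH regeneration ran the reaction 60 min at room temperature. Luciferin was read by luminescence, normalized to 57 uM furafylline.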

Test [4] can be described thus: NFAT Signaling Pathway (AID 444).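 Also: carbachol stimulus at about its EC50 of 1 µM final; % is scaled to controls: 0 for no effect and ±100 for the full control effect.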 The conditions noted are these: Jurkat NFAT-bla M1, carbachol, beta-lactamase ratio, 5 h; at 7.69 µM (top of the series) unless noted. The essentials: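 Read-out: CCF4 FRET ratio (460 nm/530 nm) after 1 h RT dye loading, used for %activity and AC50 from titration series. Cells: Jurkat NFAT-β-lactamase/M1 line, treated with compound plus 1 uM carbachol for 5 h, 37 °C.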

Test [5] in a line: Stat Signaling Pathway (AID 446).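 Also: ME-180 cervical cancer cells given 40 pM IL-6 alongside compound; SIE-controlled beta-lactamase reporter measured as 460/530 nm FRET emission ratio; % is scaled to controls: 0 for no effect and ±100 for the full control effect.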 The conditions noted are these: ME-180 SIE beta-lactamase reporter, IL-6 stimulated, 5 h; at 7.69 µM (top of the series) unless noted. An outline of the steps: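 Reporter line: ME-180 cervical carcinoma, SIE-beta-lactamase. Treatment: compound with 40 pM IL-6, 5 hrs, 37 C, in low-serum OPTI-MEM with 10 mM HEPES pH 7.3. Detection: 460/530 nm fluorescence.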

The target of test [6] is Glucocorticoid receptor (Homo sapiens) (UniProt P04150). The experiment in a line: GR-GFP Redistribution (AID 450;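 active = compounds whose dose series gives a full or clear partial fitted curve of increased nuclear translocation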; also: potency is read from the fitted curve at half-maximal effect). As to conditions: U2OS GR-GFP nuclear translocation, laser cytometry, 2 h.
Glucocorticoid receptor (Homo sapiens), sequence (P04150 whole entry, looked up, the tested form may be a part): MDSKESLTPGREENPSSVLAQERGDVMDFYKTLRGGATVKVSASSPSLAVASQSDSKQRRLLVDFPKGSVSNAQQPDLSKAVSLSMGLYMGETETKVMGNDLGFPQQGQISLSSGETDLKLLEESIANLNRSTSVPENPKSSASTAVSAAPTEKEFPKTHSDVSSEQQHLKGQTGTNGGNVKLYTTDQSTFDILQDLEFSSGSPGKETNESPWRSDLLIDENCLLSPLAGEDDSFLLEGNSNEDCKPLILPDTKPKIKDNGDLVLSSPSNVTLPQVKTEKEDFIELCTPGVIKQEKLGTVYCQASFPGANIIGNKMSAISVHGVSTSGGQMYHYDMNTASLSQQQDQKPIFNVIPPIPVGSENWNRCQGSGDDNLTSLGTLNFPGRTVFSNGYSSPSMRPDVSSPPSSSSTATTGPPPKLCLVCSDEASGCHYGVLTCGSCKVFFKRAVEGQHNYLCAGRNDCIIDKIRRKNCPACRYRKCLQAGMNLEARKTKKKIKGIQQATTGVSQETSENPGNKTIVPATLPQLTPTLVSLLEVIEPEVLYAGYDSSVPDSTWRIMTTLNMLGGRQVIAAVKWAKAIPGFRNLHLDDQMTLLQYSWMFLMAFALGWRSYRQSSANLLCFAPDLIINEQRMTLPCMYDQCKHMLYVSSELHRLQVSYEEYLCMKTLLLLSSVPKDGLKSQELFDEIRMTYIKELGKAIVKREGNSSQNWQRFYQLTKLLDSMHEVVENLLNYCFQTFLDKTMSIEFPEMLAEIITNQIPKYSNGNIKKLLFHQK
The target of test [7] is Mitogen-activated protein kinase 10 (Mus musculus) (UniProt Q61831). The test is described as follows: JNK3 AlphaScreen Assay (AID 530).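 Also: kinase came from lysate of stimulated human HepG2 cells; signal reports phosphorylation of biotinylated GST-cJun 1-79 at Ser73 with 10 µM ATP; % is scaled to controls: 0 for no effect and ±100 for the full control effect.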 As to conditions: JNK3 lysate, c-Jun phosphorylation; series mostly up to 57.1 µM. An outline of the steps: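 Room-temperature AlphaScreen kinase assay; pre-activated HepG2 lysate as JNK3 source, biotin-GST-cJun(1-79) substrate, 10 uM ATP, compound 15 min preincubation.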
A general note: In Alpha technology, singlet oxygen from a donor bead excites a nearby acceptor bead.

The target in test [8] is 3',5'-cyclic-AMP phosphodiesterase 4B (Homo sapiens) (UniProt Q07343). The experiment in a line: qHTS Assay for Inhibitors of PDE-IV (AID 607; active = well fitted activation curve with a large enough effect in the main read-out, with a control signal flat, not every such curve was filed as active; also: % of control where 0% means no effect). The conditions noted are these: HEK293 ACTOne CNG channel cells, membrane potential fluorescence; series mostly up to 22.9 µM. An outline of the steps: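 Cell-based read-out of cAMP via a modified cyclic nucleotide-gated channel and membrane potential dye (535/590 nm) in HEK293 cells expressing PDE4 endogenously. Compounds tested up to 22.9 uM final; 100 uM RO 20-1724 reference.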
3',5'-cyclic-AMP phosphodiesterase 4B (Homo sapiens), sequence (Q07343 whole entry, looked up): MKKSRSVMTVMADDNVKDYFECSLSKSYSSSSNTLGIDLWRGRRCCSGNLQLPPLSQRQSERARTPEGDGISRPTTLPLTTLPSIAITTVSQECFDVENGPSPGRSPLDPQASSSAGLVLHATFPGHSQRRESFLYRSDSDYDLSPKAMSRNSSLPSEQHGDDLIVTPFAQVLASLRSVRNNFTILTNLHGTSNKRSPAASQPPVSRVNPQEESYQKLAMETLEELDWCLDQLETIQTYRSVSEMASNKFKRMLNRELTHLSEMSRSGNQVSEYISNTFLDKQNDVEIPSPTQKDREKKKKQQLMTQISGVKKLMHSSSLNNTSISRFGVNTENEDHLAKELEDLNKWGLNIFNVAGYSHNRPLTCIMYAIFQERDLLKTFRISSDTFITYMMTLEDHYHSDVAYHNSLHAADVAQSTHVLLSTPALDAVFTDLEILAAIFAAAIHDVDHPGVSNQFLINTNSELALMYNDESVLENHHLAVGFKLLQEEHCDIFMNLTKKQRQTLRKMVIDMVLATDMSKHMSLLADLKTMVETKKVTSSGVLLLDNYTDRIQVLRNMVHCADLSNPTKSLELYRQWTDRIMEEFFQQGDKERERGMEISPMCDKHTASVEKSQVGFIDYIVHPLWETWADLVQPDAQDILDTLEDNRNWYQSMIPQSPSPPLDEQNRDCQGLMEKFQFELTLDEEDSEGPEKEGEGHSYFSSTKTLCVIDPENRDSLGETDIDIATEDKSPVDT
In general terms: qHTS replaces the single test concentration by a dilution series.

Test [9] in a line: qHTS Assay for Lipid Storage Modulators (AID 1519; calls by dose curve). The conditions noted are these: Drosophila S3 cells, BODIPY lipid droplet/cell ratio, laser cytometry, cells loaded with oleic acid; for activity change, negative = inhibition: at 57.5 µM (top of the series). The essentials:
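Cells seeded at 5,000 per well were treated with compounds over a concentration series and loaded with oleic acid (400 uM, as added). Lipid droplet fluorescence (488 nm excitation, 500-530 nm channel) was read by laser-scanning cytometry and normalized to 20 uM Triacsin C.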

Test [10] deals with Dual specificity protein kinase CLK4 (Homo sapiens) (UniProt Q9HAZ1). The experiment in a line: qHTS Assay for Inhibitors of CDC-like Kinase 4 (Kinase-Glo Assay) (AID 1770; active = well fitted curve in the direction sought with a large enough effect; an effect the other way counts as inactive or inconclusive; also: nearly all actives have a fitted effect of over 65% in size; also: potency is read from the fitted curve at half-maximal effect). The conditions noted are these: recombinant Clk4, Kinase-Glo ATP depletion luminescence; series mostly up to 66.7 µM. An outline of the steps: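 Substrate mix (RS peptide 100 uM, ATP 1 uM) dispensed, compound pinned in, then Clk4 added to 25 nM final. Incubated 4.5 h at RT; Kinase-Glo reagent added, luminescence read after 5 min.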
Dual specificity protein kinase CLK4 (Homo sapiens), sequence (Q9HAZ1 whole entry, looked up): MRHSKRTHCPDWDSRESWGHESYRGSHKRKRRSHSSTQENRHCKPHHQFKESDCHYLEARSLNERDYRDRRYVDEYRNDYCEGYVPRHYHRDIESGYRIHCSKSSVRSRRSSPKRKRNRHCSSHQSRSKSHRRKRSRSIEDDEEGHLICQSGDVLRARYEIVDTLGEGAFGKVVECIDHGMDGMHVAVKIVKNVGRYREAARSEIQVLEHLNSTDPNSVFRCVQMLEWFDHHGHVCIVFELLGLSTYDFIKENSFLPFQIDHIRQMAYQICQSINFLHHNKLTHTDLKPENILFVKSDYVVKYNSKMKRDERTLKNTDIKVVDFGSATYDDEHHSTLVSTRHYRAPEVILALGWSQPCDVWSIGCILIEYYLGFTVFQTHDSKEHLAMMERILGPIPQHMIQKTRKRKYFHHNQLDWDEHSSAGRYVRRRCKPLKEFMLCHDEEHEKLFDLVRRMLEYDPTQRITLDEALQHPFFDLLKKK

The target of test [11] is Ubiquitin carboxyl-terminal hydrolase 1 (Homo sapiens) (UniProt O94782). The test is described as follows: Inhibitors of USP1/UAF1: Pilot qHTS (AID 504865; active = well fitted curve in the direction sought with a large enough effect; an effect the other way counts as inactive or inconclusive;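 also: rhodamine fluorescence freed from ubiquitin-rhodamine substrate followed over time; top concentration of the series differs between compounds; % is scaled to controls: 0 for no effect and ±100 for the full control effect; nearly all actives have a fitted effect of over 35% in size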). The conditions noted are these: purified USP1/UAF1, Ub-rhodamine cleavage fluorescence; series mostly up to 54.9 µM. The essentials:
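In 50mM HEPES pH 7.8 containing 0.5mM EDTA, 1mM TCEP, 0.1 mg/ml BSA and 0.01% Tween-20, 1nM USP1/UAF1 is exposed to compound for 15 min, then Ub-Rho (150nM final) is added and fluorescence is read over time.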

The target in test [12] is Glucocorticoid receptor (Homo sapiens) (UniProt P04150). The test is described as follows: GR-EFC Redistribution (AID 451; calls by dose curve; also: potency is read from the fitted curve at half-maximal effect). The conditions noted are these: CHO-K1 GR-EFC translocation, beta-gal luminescence, 2 h. The essentials:
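Translocation of GR-ED fusion to nuclear EA restores b-gal, read by luminescence after 1 h room-temperature detection. Engineered CHO-K1 biosensor cells, 1,000/well, exposed 2 h at 37 C to titrations up to 46 uM final.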

The target of test [13] is Cytochrome P450 2C19 (Homo sapiens) (UniProt P33261). The experiment in a line: qHTS Assay for Inhibitors and Substrates of Cytochrome P450 2C19 (AID 899; active = well fitted curve in the direction sought with a large enough effect; an effect the other way counts as inactive or inconclusive; also: nearly all actives have a fitted effect of over 60% in size; also: potency is read from the fitted curve at half-maximal effect). The conditions noted are these: recombinant CYP2C19, luciferin-H EGE luminescence; series mostly up to 57.1 µM. An outline of the steps:
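Luminescence readout of luciferin formed from 10uM Luciferin-H EGE (KM level) by 5 nM CYP2C19 in 50mM KPO4. 60 min NADPH-driven reaction at 37C after 10 min compound preincubation; data scaled to 57uM ketoconazole inhibition.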

Test [14] addresses Dual specificity protein kinase CLK4 (Homo sapiens) (UniProt Q9HAZ1). The experiment in a line: qHTS Assay for Inhibitors of CDC-like Kinase 4 (ADP-Glo Assay) (AID 1771; active = well fitted curve in the direction sought with a large enough effect; an effect the other way counts as inactive or inconclusive; also: nearly all actives have a fitted effect of over 70% in size; also: potency is read from the fitted curve at half-maximal effect). As to conditions: recombinant CLK4, ADP-Glo luminescence; series mostly up to 80 µM. An outline of the steps:
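Clk4 (25 nM) was incubated 1 hr at room temperature with 100 uM RS repeat peptide and 1 uM ATP in buffer with 2 mM MgCl2, 0.5 mM EGTA, 2.5 mM DTT. ADP formed was quantified by ADP-Glo luminescence.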

Test [15] shares this target. The test is described as follows: qHTS Assay for Inhibitors of CDC-like Kinase 4 (ADP-FP Assay) (AID 1795; active = well fitted curve in the direction sought with a large enough effect; an effect the other way counts as inactive or inconclusive;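 also: recombinant human CLK4 phosphorylating RS repeat peptide at 1 µM ATP; % is scaled to controls: 0 for no effect and ±100 for the full control effect; nearly all actives have a fitted effect of over 60% in size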). As to conditions: Transcreener ADP fluorescence polarization; series mostly up to 50 µM. An outline of the steps:
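Clk4 6.25 nM; RS peptide 100 uM; ATP 1 uM; 25 mM Tris pH 7.5, 10 mM MgCl2; 1 h reaction. ADP detected via antibody/orange tracer FP displacement; TG003 positive control.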

Where [16] appears, read: measured here: cell count channel max response.
Where [17] appears, read: measured here: lipid channel max response.

Ubiquitin carboxyl-terminal hydrolase 1 (Homo sapiens), sequence (O94782 whole entry, looked up): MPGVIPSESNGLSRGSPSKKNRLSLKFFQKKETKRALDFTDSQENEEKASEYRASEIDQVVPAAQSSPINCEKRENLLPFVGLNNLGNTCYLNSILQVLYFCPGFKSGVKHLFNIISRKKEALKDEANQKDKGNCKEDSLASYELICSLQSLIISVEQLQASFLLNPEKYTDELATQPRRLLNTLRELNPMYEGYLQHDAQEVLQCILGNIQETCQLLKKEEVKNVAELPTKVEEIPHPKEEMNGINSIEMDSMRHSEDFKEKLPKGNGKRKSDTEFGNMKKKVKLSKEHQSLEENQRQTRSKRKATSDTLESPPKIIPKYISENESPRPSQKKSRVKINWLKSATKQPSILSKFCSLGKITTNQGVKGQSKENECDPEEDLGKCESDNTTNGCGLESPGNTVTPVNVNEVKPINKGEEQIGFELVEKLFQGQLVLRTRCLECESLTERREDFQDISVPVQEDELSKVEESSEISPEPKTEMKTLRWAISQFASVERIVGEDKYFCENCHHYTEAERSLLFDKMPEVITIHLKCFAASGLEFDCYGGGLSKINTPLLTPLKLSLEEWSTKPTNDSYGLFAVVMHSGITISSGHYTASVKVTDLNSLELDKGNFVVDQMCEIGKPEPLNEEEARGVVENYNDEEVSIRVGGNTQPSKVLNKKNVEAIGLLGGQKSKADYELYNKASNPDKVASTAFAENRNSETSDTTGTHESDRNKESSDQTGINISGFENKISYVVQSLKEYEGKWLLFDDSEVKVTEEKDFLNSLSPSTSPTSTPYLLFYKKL
Lysosomal acid glucosylceramidase (Homo sapiens), sequence (P04062 whole entry, looked up): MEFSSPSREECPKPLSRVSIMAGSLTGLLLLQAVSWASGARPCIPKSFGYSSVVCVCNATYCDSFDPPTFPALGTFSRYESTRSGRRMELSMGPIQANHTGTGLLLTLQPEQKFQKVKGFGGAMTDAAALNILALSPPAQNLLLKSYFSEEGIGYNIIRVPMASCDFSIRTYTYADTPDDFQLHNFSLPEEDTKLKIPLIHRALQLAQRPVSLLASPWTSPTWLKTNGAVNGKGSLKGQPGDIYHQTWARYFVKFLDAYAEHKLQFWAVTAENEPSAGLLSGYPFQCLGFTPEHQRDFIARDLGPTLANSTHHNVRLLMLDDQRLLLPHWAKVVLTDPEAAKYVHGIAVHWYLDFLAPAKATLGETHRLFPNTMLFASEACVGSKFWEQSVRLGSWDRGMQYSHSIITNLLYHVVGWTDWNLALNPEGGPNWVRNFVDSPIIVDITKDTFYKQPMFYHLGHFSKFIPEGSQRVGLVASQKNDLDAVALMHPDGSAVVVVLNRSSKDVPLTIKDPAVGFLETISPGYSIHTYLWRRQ
Cytochrome P450 1A2 (Homo sapiens), sequence (P05177 whole entry, looked up): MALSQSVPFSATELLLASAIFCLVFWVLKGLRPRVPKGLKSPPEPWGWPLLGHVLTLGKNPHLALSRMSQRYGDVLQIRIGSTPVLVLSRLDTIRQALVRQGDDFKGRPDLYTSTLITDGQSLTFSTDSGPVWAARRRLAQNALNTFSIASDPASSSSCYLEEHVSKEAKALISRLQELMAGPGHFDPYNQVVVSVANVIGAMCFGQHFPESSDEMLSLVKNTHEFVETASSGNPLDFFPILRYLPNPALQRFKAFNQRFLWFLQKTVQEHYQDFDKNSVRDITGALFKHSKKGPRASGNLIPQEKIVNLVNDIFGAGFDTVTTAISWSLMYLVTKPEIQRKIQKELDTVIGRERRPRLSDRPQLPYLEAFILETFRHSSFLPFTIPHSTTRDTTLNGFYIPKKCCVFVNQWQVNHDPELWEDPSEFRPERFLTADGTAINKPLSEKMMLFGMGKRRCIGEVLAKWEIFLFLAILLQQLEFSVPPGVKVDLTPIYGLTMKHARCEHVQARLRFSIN
Cytochrome P450 2C19 (Homo sapiens), sequence (P33261 whole entry, looked up): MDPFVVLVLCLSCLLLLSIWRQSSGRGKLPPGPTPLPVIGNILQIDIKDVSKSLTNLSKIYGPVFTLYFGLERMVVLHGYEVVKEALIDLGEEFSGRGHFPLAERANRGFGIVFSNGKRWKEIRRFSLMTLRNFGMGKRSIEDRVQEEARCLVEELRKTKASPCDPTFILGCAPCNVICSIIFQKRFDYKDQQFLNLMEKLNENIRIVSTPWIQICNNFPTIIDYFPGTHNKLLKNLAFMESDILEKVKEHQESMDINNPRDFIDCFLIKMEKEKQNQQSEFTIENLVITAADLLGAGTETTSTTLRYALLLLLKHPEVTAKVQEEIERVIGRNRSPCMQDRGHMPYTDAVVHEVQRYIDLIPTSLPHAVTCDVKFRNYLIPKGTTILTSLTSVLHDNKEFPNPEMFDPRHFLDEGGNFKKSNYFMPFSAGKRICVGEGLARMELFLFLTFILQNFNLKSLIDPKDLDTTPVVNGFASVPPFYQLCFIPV

`COCCn1c(=O)c(-c2cccc(C#N)c2)nc2cnc(N3CCN(C)CC3)nc21`: the Potency is > 11.4 µM (inactive) in test [1], 15.8 µM (active) in test [3] and > 9.22 µM (inactive) in test [6]. Moreover, the activity change, negative = inhibition is -14.7% (inactive) in test [2], 0.13% (inactive) in [4] and 6.64% (inactive) in [9]. Further, in [5], the activity, negative = inhibition is -4.72% (inactive). For the same compound, the Potency entry in [7], in test [8], in test [10] and in test [11] was “inactive” each time. Moreover, the max response in test [9] (setting [16]) is 18.2%; in test [9] (setting [17]) it was 22.5%.

In the case of `CN1CCN(c2ncc3nc(-c4cccc(C#N)c4)c(=O)n(C[C@H]4CCCO4)c3n2)CC1`, the Potency in test [1] is > 11.4 µM (inactive); in test [3], 15.8 µM (active); in [6], > 9.22 µM (inactive); in test [12] it was > 46 µM (inactive). For the same compound, the activity change, negative = inhibition in test [2] was 27.9% (inactive); in test [4], -3.07% (inactive); in test [9], 2.76% (inactive). In addition, the activity, negative = inhibition in [5] is 11.4% (inactive). Moreover, the Potency entry in test [7], in test [8], in [13], in test [14], in test [15] and in test [11] was “inactive” in each case. In addition, the results for the max response in [9] (setting [16]) and in test [9] (setting [17]) were 11.1% and 12.1%, respectively.

For `COc1cccc(Cn2c(=O)c(C)nc3cnc(Nc4cccc(OC)c4)nc32)c1`, the results for the Potency in test [1], in test [6] and in [12] were > 11.4 µM (inactive), > 9.22 µM (inactive) and > 46 µM (inactive), respectively. For the same compound, the activity change, negative = inhibition in [2] was -28.7% (inactive); in [4] it was 19% (inactive); in test [9], -5.29% (inactive). For the same compound, in [5], the activity, negative = inhibition was -18.7% (inactive). In addition, the Potency result in test [7], in test [10], in test [15] and in test [11] was “inactive” each time. For the same compound, the max response in test [9] (setting [16]) came out at 11.9%; in test [9] (setting [17]), 6.74%.

On to `COc1cccc(Nc2ncc3nc(C)c(=O)n(C[C@H]4CCCO4)c3n2)c1`, for which the Potency was > 11.4 µM (inactive) in test [1]; > 9.22 µM (inactive) in [6]; > 46 µM (inactive) in test [12]; 12.6 µM (active) in test [10]; 17.8 µM (active) in test [14]. Besides, the activity change, negative = inhibition in test [2] was -22.6% (inactive); in [4] it was 8.96% (inactive); in test [9], -3.96% (inactive). For the same compound, the activity, negative = inhibition in test [5] is -10.3% (inactive). Moreover, the Potency result in test [7], in test [8] and in [11] was “inactive” throughout. Moreover, the max response in test [9] (setting [16]) was -4.6%; in test [9] (setting [17]), -7.75%.

For `Clc1ccccc1-c1ccc2ncnc(NC3CCNCC3)c2c1`, the Potency is > 11.4 µM (inactive) in [1]; 15.8 µM (active) in [3]; > 46 µM (inactive) in [12]; 3.98 µM (active) in test [13]; 25.1 µM (active) in [10]; 22.4 µM (active) in test [14]. Moreover, the activity change, negative = inhibition was -8.44% (inactive) in test [4] and 1.65% (inactive) in test [9]. Further, the activity, negative = inhibition in [5] was -0.786% (inactive). The Potency entry in test [7], in [8] and in test [11] was “inactive” throughout. Further, the max response stood at 0.483% in test [9] (setting [16]) and 1.92% in test [9] (setting [17]).

Consider `Cc1noc(C)c1-c1nc(NC2CCNCC2)c2ccccc2n1`, for which the figures for the activity change, negative = inhibition in [2], in test [4] and in test [9] were 34.4% (inactive), 26.2% (inactive) and 4.9% (inactive), respectively. Moreover, the Potency in test [3] was 5.01 µM (active); in [6], > 46 µM (inactive); in test [12], > 46 µM (inactive); in test [10], 25.1 µM (active); in [14] it was 28.2 µM (active). Also, the activity, negative = inhibition in [5] is 6.06% (inactive). Further, the Potency result in test [7], in [8] and in test [11] was “inactive” throughout. In addition, the max response was determined as 11.4% in test [9] (setting [16]) and 12.7% in test [9] (setting [17]).
